The source of these data is paper PMC4336329 (PLoS ONE, 2015).

The campaign covered roughly 310,000 compounds. About 14,000 (4.5%) showed an effect of 50% or more. Effects have a minus sign here. Many of the other results were omitted from the sample, so strong results are more common in it than they were.
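Further: peak tail current of the secondary pulse compared with the same well before compound.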

For the assay, the target named is human ether-à-go-go-related gene (hERG) potassium channel (human, UniProt Q12809). As to the kind of experiment: primary screen, population patch clamp on CHO cells stably expressing hERG; higher = less effect of the substance.
human ether-à-go-go-related gene (hERG) potassium channel, sequence (Q12809 whole entry, looked up): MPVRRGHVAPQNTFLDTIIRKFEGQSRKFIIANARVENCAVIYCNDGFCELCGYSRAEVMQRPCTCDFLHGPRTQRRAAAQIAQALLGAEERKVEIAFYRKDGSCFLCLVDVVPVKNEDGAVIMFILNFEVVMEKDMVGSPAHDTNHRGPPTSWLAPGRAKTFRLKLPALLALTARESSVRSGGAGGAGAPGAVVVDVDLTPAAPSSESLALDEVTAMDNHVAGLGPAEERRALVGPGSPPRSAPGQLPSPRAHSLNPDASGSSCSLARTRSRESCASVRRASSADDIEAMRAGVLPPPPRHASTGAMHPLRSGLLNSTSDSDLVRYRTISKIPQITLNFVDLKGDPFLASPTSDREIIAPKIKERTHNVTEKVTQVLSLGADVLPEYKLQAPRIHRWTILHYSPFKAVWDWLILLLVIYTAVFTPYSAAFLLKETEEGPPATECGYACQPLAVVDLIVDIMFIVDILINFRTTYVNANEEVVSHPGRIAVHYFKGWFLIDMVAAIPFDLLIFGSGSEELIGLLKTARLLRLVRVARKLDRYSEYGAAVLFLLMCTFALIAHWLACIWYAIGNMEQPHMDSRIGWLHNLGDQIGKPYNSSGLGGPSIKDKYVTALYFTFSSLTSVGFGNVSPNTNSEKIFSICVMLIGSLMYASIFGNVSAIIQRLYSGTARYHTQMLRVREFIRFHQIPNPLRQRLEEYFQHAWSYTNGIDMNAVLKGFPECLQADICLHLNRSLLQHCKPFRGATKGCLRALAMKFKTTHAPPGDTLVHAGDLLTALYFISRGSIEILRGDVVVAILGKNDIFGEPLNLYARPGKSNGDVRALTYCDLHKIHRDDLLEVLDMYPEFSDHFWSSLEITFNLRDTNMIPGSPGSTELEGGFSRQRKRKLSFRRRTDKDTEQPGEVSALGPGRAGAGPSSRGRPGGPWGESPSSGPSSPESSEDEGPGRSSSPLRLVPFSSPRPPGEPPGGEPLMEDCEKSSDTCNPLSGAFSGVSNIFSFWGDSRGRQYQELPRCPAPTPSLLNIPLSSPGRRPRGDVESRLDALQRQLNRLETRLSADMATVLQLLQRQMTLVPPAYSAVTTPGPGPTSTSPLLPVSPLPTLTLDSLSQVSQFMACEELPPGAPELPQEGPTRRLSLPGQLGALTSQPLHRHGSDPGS
As for `Cc1ccc(S(=O)(=O)Nc2ccc(-n3cnnn3)cc2)cc1`, the “hERG current change (%, negative = inhibition) at 10uM” value is listed as -1.93%.

In the case of `CC(C)C(C(=O)Nc1ccccc1F)N1C(=O)c2ccccc2C1=O` (stereo not drawn), the “hERG current change (%, negative = inhibition) at 10uM” value came out at -3.78%. For `O=C(Nc1cccc(Cl)c1N1CCOCC1)c1ccc([N+](=O)[O-])o1`, the “hERG current change (%, negative = inhibition) at 10uM” value is listed as 2.67%. To `CN1CCN(c2oc(-c3ccccc3F)nc2S(=O)(=O)c2ccc(Cl)cc2)CC1` belongs -57.6%. The figure for `CC(C)(C)c1ccc(C(=O)NNC(=S)NCC2CCCO2)cc1` (stereo not drawn) is 14.4%. To `O=C(NCc1ccccc1)N1CCC(CO)(CCc2ccccc2)CC1` belongs -38%. As for `CC12C=CC3(O1)C(C(=O)N1CCCOC13)C2C(=O)O` (stereo not drawn), the “hERG current change (%, negative = inhibition) at 10uM” value turned out to be -2.54%. With `N#Cc1ccc(C(=O)NC2CCCc3ccccc32)cc1` (stereo not drawn), the “hERG current change (%, negative = inhibition) at 10uM” value is given as -52.8%. As for `Cc1cc(/C=C(\C#N)C(=O)NC2CCCCCC2)c(C)[nH]1`, the “hERG current change (%, negative = inhibition) at 10uM” value was 9.54%.

For `O=C1CCN(Cc2ccccc2)CCN1[C@H](COc1ccccc1)c1ccccc1`, the “hERG current change (%, negative = inhibition) at 10uM” value is -57.9%. For `CC(=O)Nc1sc2c(c1CN1CCCC1)CCCC2`, the “hERG current change (%, negative = inhibition) at 10uM” value is 7.34%.

As for `CC12CCC(C(=O)N(CCCCN3CCN(Cc4ccccc4)CC3)C1=O)C2(C)C.Cl` (stereo not drawn), the “hERG current change (%, negative = inhibition) at 10uM” value is given as -45.2%. The figure for `N#Cc1ncc(-c2ccc3c(c2)OCCOCCOCCOCCOCCO3)nc1C#N` is -75.3%; for `Clc1ccc2nnnc(-c3ccccc3)c2c1` it is -9.98%. The figure for `Cc1nc2ccc(NC(=O)c3nn(CC(C)C)c(=O)c4ccccc34)cc2s1` is -26%. To `Cc1c(CCC(=O)O)c(=O)oc2cc3occ(-c4ccc(Cl)cc4)c3cc12` belongs 21.7%. As for `Cc1ccc(S(=O)(=O)N2CCCCC2)c2nsnc12`, the “hERG current change (%, negative = inhibition) at 10uM” value is -54.9%. The figure for `CCN1CCN(c2oc(-c3ccco3)nc2C#N)CC1` is -24.1%; for `Cc1oc2cc(OCc3cnn(-c4ccccc4)c3)ccc2c(=O)c1Oc1ccccc1F` it is -11.2%. The figure for `COc1ccc(CNC(=O)C[C@H]2C(=O)N(Cc3ccc(OC)cc3)C[C@@H]2Cc2ccccc2)cc1` is -45.9%. To `CC[C@@H](C)C(NC(=O)OC(C)(C)C)c1cn([C@@H](CCC(=O)OC(C)(C)C)C(=O)N2CCN(C(=O)OC(C)(C)C)CC2)nn1` (stereo partly drawn) belongs -17.6%; to `O=C1CC(N2CCN(c3ccccn3)CC2)C(=O)N1CC(c1ccccc1)c1ccccc1` (stereo not drawn), -64%; to `Cc1occc1-c1nnc(SCCNCCO)o1.O=C(O)C(=O)O`, 63.6%.

With `Cn1c(C(=O)NCc2cccnc2)cc2sc(Cl)cc21`, the “hERG current change (%, negative = inhibition) at 10uM” value is reported as -43.9%. Take `CCCN(CCC)Cc1cc2ccccc2c2c1COC2`: the “hERG current change (%, negative = inhibition) at 10uM” value turned out to be -29%. As to `CCOC(=O)C1(Cc2ccccc2)CCCN(C2CCCC2)C1` (stereo not drawn), the “hERG current change (%, negative = inhibition) at 10uM” value was -2.87%. The figure for `Cc1cc(C)c(NC(=O)C2CCCN2CCOC(=O)c2cccc([N+](=O)[O-])c2)c(C)c1.Cl` (stereo not drawn) is -63.2%; for `CCN1CCN(c2c(Cl)cccc2NC(=O)c2ccc(Br)o2)CC1` it is -73.6%.

With `COc1ccc(CNC(=O)CN(Cc2ccco2)C(=O)CNS(=O)(=O)c2ccccc2)cc1`, the “hERG current change (%, negative = inhibition) at 10uM” value was -38.7%.

For `Cc1ccc(CN2CC[C@H]3C=CCc4cccc(c43)C2)cc1`, the “hERG current change (%, negative = inhibition) at 10uM” value is reported as -22.1%. The figure for `CS(=O)(=O)c1ccc2nc(NC(=O)CN3CCN(Cc4ccccc4)CC3)sc2c1` is -39.8%. The figure for `Cc1ccc(CN2CC(C(=O)N3CC(C)CC(C)C3)CC2=O)cc1` (stereo not drawn) is -6.13%; for `O=c1cc(-c2ccccc2Cl)oc2ccc([N+](=O)[O-])c(O)c12` it is 9.93%. To `COc1ccccc1NS(=O)(=O)c1cc(C(=O)NCC2CCCO2)ccc1C` (stereo not drawn) belongs -36.8%; to `COc1ccc(S(=O)(=O)NCC(=O)N(CC(=O)NCc2ccccc2)Cc2ccco2)cc1`, -17%; to `CC1=CC(C)C2(COC(=O)Nc3ccccc3)COC(C)C1C2C` (stereo not drawn), -3.03%. Take `COc1ccc(C2=NS(=O)(=O)N(C)C(C(=O)NCc3ccc4c(c3)OCO4)=C2)cc1`: the “hERG current change (%, negative = inhibition) at 10uM” value is on record as -63.3%.

`CCOC(=O)c1c(NC(=O)C(C)N2CCN(C(=O)c3ccco3)CC2)sc2c1CCCC2` (stereo not drawn): the “hERG current change (%, negative = inhibition) at 10uM” value is reported as -56.1%. For `O=C(NCc1ccco1)c1ccc(COc2ccc(Cl)cc2)cc1`, the “hERG current change (%, negative = inhibition) at 10uM” value was 0.911%.

On to `COCCNC(=O)CCc1c(C)nc2c(c(C)nn2-c2ccc(C)cc2)c1C`, for which the “hERG current change (%, negative = inhibition) at 10uM” value was -17.6%. To `O=C(NCC(c1ccco1)N1CCCC1)c1ccc(Cl)cc1` (stereo not drawn) belongs -22.8%; to `CCOC(=O)CSc1ccc2nnc(-c3cccnc3)n2n1`, -31%; to `CCOC(=O)c1ccc(N2C(=O)c3n[nH]c(C)c3C2c2cccnc2)cc1` (stereo not drawn), -17.2%.

In the case of `Cc1nnc(SCC(=O)N(Cc2ccccc2)C(C)C)n1-c1ccccc1`, the “hERG current change (%, negative = inhibition) at 10uM” value was -5.28%. To `CC(=O)n1cc([C@@H]2C=C(C(=O)O)O[C@H](OCc3ccc(CO)cc3)C2)c2ccccc21` belongs 0.587%. The figure for `CC(=O)c1nn(-c2ccccc2)cc1C(=O)c1ccc(C)cc1` is 3.72%; for `Cc1ccccc1OCC(=O)O/N=C(\N)Cc1cccs1` it is 5.34%. Regarding `CSc1nc(C)cc(C)c1S(=O)(=O)c1ccccc1C`, the “hERG current change (%, negative = inhibition) at 10uM” value is 7.41%. On to `CN(C)c1cc(NC(=O)CNC(C)(C)CC(C)(C)C)c2ccccc2n1.O=C(O)C(=O)O`, for which the “hERG current change (%, negative = inhibition) at 10uM” value is on record as -69.9%.

In the case of `Fc1ccc(NC(=S)N2CCCC2)cc1Cl`, the “hERG current change (%, negative = inhibition) at 10uM” value is listed as 8.95%. To `COc1ccccc1N1CCN(C2CCCN(C(=O)c3cc(C)oc3C)C2)CC1` (stereo not drawn) belongs -3.28%; to `CC(=O)Nc1ccc(S(=O)(=O)N(c2cccnc2)S(=O)(=O)c2ccc(NC(C)=O)cc2)cc1`, -3.89%; to `NC(=O)CC(NC(=O)Cc1ccc(Br)cc1)c1ccc(N2CCc3ccccc3C2)c([N+](=O)[O-])c1` (stereo not drawn), -2.08%. To `CSc1nc2sc3c(c2c(=O)[nH]1)CC(C)(C)OC3` belongs 13.8%. For the compound `Cn1cncc1C#Cc1c(C=O)n(C)c2ccccc12`, the “hERG current change (%, negative = inhibition) at 10uM” value was 19.8%. To `O=C(/C=C/c1cccc(F)c1)N1CCc2ccccc21` belongs 4.51%.

Regarding `CCN(CC)CCCNC(=O)C1c2ccccc2C(=O)N(CCOC)C1c1ccc(F)cc1` (stereo not drawn), the “hERG current change (%, negative = inhibition) at 10uM” value amounted to 14.9%. The figure for `COc1cccc(OCc2cc(C(=O)N3CCC(c4ccncc4)CC3)no2)c1` is -40.9%; for `Cc1nnc(SCC(=O)N2CCc3ccccc3C2)n1-c1ccccc1` it is -23.6%. On to `CCn1c(SCC(=O)Nc2cccc(C)c2)nc2nc3c(cc2c1=O)COC(C)(C)C3`, for which the “hERG current change (%, negative = inhibition) at 10uM” value is reported as -23.1%.

In the case of `O=C(c1ccc(F)cc1)N1CCC2(CC1)NCCc1[nH]cnc12`, the “hERG current change (%, negative = inhibition) at 10uM” value is on record as 4.43%. The figure for `c1ccc(CCN(Cc2ccccc2)Cc2nc(C3CC3)no2)cc1` is 10.2%; for `CC1(O)CC(=O)N(c2ccccc2)O1` (stereo not drawn) it is -1.7%.
